MBNL1-CUG inh: blocks human MBNL1 binding to CUG repeat RNA; TR-FRET MBNL1-His/biotin-(CUG)12 binding, 665/545 ratio; Potency, µM (highest dose often 57.5 µM), most hits filed as inhibitors; hit rate 0.036% among 280,000; AID 2675; active = well fitted inhibition curve with a large enough effect in the signal ratio, with a control signal flat, not every such curve was filed as active; inconclusive = small, poorly fitted or top-dose-only effect, or effect the other way, or a change in a side signal; inactive = no such curve, though single readings can be large or run the other way; the % refers to the signal ratio
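TR-FRET readout: Ex 340 nm, 665/545 nm emission ratio, normalized to buffer-only (basal) and MBNL1-(CUG)12 controls. Complex of MBNL1-His with Biotin-(CUG)12, compounds 92 nM–58 uM, incubated 60 min at room temperature.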
Six1-Eya2 inh: blocks human Six1 binding to Eya2; hit rate 0.56% among 360,000; activity change, % (no concentration beside the values); Q15475+O00167; AlphaScreen GST-Six1/His-Eya2 binding, biochemical; stronger effect = lower value
Target sequence (O00167 whole entry, looked up): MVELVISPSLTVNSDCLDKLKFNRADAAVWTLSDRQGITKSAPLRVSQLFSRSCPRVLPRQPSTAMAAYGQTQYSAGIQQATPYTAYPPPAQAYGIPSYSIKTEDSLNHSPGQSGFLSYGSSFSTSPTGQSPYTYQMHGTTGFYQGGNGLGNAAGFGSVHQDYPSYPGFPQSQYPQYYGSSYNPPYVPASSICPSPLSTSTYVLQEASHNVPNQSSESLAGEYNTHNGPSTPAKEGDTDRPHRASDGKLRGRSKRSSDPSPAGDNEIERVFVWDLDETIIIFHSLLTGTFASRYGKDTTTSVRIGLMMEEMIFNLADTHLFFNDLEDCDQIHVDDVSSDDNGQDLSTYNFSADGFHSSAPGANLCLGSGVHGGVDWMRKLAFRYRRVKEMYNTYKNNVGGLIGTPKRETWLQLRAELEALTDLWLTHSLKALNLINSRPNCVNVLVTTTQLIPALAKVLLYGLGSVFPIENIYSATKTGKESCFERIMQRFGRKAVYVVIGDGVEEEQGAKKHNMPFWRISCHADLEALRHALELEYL
Target sequence (Q15475 whole entry, looked up): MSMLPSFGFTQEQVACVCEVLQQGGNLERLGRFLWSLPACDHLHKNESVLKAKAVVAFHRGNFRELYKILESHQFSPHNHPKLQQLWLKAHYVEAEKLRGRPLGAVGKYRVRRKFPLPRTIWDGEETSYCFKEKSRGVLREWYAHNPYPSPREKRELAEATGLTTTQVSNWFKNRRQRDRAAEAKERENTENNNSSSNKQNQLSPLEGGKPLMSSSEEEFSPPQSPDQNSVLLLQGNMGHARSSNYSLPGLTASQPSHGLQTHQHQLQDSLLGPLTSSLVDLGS
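Homogeneous AlphaScreen proximity assay pairing GST-Six1 with His-tagged Eya2 (added as 5X mix: 250 nM and 500 nM) in 50 mM Tris pH 8.0, 300 mM NaCl, 1 mM TCEP. Glutathione donor and nickel acceptor beads; 1 h, 37 °C, dark.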
Mito fusion yeast: inhibitors of mitochondrial division or activators of mitochondrial fusion; S. cerevisiae fusion-defective mutant growth rescue, CellTiterGlo 48 h; Potency, µM (series often up to 46.1 µM), hits mostly activators; hit rate 0.23% among 320,000; AID 485298; active = well fitted activation curve with a large enough effect; inconclusive = small, poorly fitted or top-dose-only effect; inactive = no such curve, though single readings can be large or run the other way; also: nearly all actives have a fitted effect of over 45% in size
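Yeast fusion mutant, YPEG (non-fermentable carbon), compound, 48 h at 37C non-permissive; CellTiterGlo added, 10 min RT, luminescence read. Rescued growth = division inhibition.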
CtBP-E1A blk: CtBP/E1A binding inhibition. activity change, % (concentration not given with the values). AlphaScreen GST-E1A/His-CtBP binding, 1536-well; stronger effect = lower value. hit rate 0.49% among 340,000. AID 651724
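In 5 uL wells, 23 nL compound meets equimolar GST-E1A and His-CtBP (5X stock 125 nM each) for 2 h, 37 °C. Beads (5X, 50 ug/mL) then 1 h, 37 °C, dark.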
uPA generation: cell surface uPA generation inhibition | cell surface uPA generation assay, qHTS | AID 540303 | Potency, µM (titrated, usually from 38.3 µM), hits mostly inhibitors | hit rate 0.31% among 330,000; active = well fitted inhibition curve with a large enough effect; inconclusive = small, poorly fitted or top-dose-only effect; inactive = no such curve, though single readings can be large or run the other way; tested in mouse RAW 264.7 cells; also: nearly all actives have a fitted effect of over 55% in size
Of the large screens only hits and unclear results are named; the others gave an inactive call; ! = not active in a repeat. This is a sample that favours compounds with a hit; in the whole collection about 1.1% have one here. Rule as the data show it, unless noted: active = activity change below about -65%; inconclusive = mostly about -30% to -63%; inactive = weaker than that.

Cc1ccc([C@H]2C[C@@H](O)[C@H](n3cc(C4CC4)nn3)CN2C(=O)C2CCCCC2)cc1	none (no result: MBNL1-CUG inh, Mito fusion yeast, uPA generation)
COc1ccc(S(=O)(=O)Cc2ccc(C(=O)N3CCN(c4cccc(C)c4)C(C)C3)o2)cc1 (stereo not given)	uPA generation 5.62µM
CCC(C)c1c(NS(=O)(=O)c2ccc(C)cc2)o[nH]c1=O (stereo not given)	none (no result: MBNL1-CUG inh, Mito fusion yeast)
CN[C@H](CC(C)C)C(=O)N[C@H]1C(=O)N[C@@H](CC(N)=O)C(=O)N[C@@H]2C(=O)N[C@H]3C(=O)N[C@H](C(=O)N[C@H](C(=O)O)c4cc(O)cc(O)c4-c4cc3ccc4O)[C@H](O)c3ccc(c(Cl)c3)Oc3cc2cc(c3O[C@@H]2O[C@H](CO)[C@@H](O)[C@H](O)[C@@H]2O[C@H]2C[C@](C)(N)[C@H](O)[C@H](C)O2)Oc2ccc(cc2Cl)[C@H]1O	none (no result: MBNL1-CUG inh, Six1-Eya2 inh, CtBP-E1A blk, uPA generation)
CC(=O)c1sc2nc(-c3ccc(C)cc3)c3c(c2c1N)CCCC3	Mito fusion yeast 15.8µM
O=C(O)c1ccc(N=Nc2c(O)ccc3ncccc23)cc1	MBNL1-CUG inh inconclusive, Six1-Eya2 inh -93.9, uPA generation inconclusive (no result: CtBP-E1A blk)
S=C(NCc1ccccc1)NCc1ccccc1Cl	CtBP-E1A blk -67.7
CC(C)[C@@H](NC(=O)OC(C)(C)C)c1cc(C(=O)c2c(-c3ccccc3)[nH]c3ccccc23)c(N)s1	none (no result: MBNL1-CUG inh, Mito fusion yeast, uPA generation)
NC(=O)c1cccc(C[C@H](C(=O)O)N2C(=O)c3ccc(C(=O)O)cc3C2=O)c1	none (no result: MBNL1-CUG inh, Six1-Eya2 inh, CtBP-E1A blk, uPA generation)
CCC(=O)NC(c1ccco1)c1cc(Cl)c2cccnc2c1O (stereo not given)	Six1-Eya2 inh -80.4, CtBP-E1A blk -90.2
CCCCC(=O)NC(c1ccco1)c1cc(Cl)c2cccnc2c1O (stereo not given)	Six1-Eya2 inh inconclusive (no result: CtBP-E1A blk)
C=CCN=c1scc(-c2ccccc2)n1/N=C/c1ccccn1	Six1-Eya2 inh inconclusive, CtBP-E1A blk inconclusive, uPA generation 0.398µM!
CCC(=O)N1CCCC(C)(C(=O)Nc2nccc3ccccc23)C1 (stereo not given)	none (no result: MBNL1-CUG inh, Mito fusion yeast, uPA generation)
CC(c1ccccn1)N(CCN(C)C)C(=S)Nc1cccc(F)c1 (stereo not given)	MBNL1-CUG inh inconclusive, Six1-Eya2 inh inconclusive, CtBP-E1A blk inconclusive (no result: uPA generation)
COCc1c(C(=O)N/N=C\c2ccccn2)nnn1-c1nonc1N	Six1-Eya2 inh -74.3, CtBP-E1A blk -69.7
COc1ccc(S(=O)(=O)Cc2ccc(C(=O)N3CCN(c4cccc(C)c4C)CC3)o2)cc1	MBNL1-CUG inh inconclusive, Mito fusion yeast inconclusive, uPA generation inconclusive
CC(c1nc2ccccc2[nH]1)n1c(=O)c(-c2ccco2)nc2ccccc21 (stereo not given)	none (no result: MBNL1-CUG inh, Mito fusion yeast, uPA generation)
Nc1nnnn1/N=C/c1cc(Br)ccc1O	Six1-Eya2 inh -92.3, CtBP-E1A blk -93.8 (no result: MBNL1-CUG inh, Mito fusion yeast)
COc1ccccc1OCC(=O)NCC1CCCN(C(=O)c2cccc(C)c2)C1 (stereo not given)	none (no result: MBNL1-CUG inh, Mito fusion yeast, uPA generation)
Cc1ccc(C)c(NC(=S)N(CCN(C)C)C(C)c2ccccn2)c1 (stereo not given)	Six1-Eya2 inh -70.3, CtBP-E1A blk -65.3
CCCCCCCCCC(=O)NC(CN1CCOCC1)[C@H](O)c1ccccc1 (stereo not given in full)	none (no result: MBNL1-CUG inh, Six1-Eya2 inh, CtBP-E1A blk, uPA generation)
CCOC(=O)c1c(NC(=O)C(NCCN(C)C)c2ccccc2)sc2c1CCCC2 (stereo not given)	none
COCc1c(C(=O)N/N=C/c2c[nH]c3ccccc23)nnn1-c1nonc1N	none
NS(=O)(=O)c1ccc(N=Nc2ccc(O)c3ncccc23)cc1	MBNL1-CUG inh inconclusive, Six1-Eya2 inh -96.9, uPA generation inconclusive (no result: CtBP-E1A blk)
C#CCN1C(C)=C(C(=O)OC)C(c2cccc([N+](=O)[O-])c2)C(C(=O)OCC)=C1C (stereo not given)	Mito fusion yeast 4.61µM! (no result: MBNL1-CUG inh)
Oc1ccc(N=Nc2ccc3c(c2)OCCO3)c2ncccc12	Six1-Eya2 inh -75.8, uPA generation inconclusive (no result: MBNL1-CUG inh, CtBP-E1A blk)
NC(Cc1cnc[nH]1)c1csc(Nc2ccc(C(F)(F)F)cn2)n1 (stereo not given)	Six1-Eya2 inh -89.7, CtBP-E1A blk -91.7 (no result: MBNL1-CUG inh, Mito fusion yeast, uPA generation)
COc1cc(NC(=O)N2CCc3nc(NCc4cccc(Oc5ccccc5)c4)ncc3C2)cc(OC)c1OC	none (no result: MBNL1-CUG inh, Mito fusion yeast, uPA generation)
CCOC(=O)N1CCN(c2c(NCc3ccc(F)cc3)c(=O)c2=O)CC1	none
Oc1c(C(Nc2ccccn2)c2cccnc2)cc(Cl)c2cccnc12 (stereo not given)	Six1-Eya2 inh -90.5, CtBP-E1A blk -88.6
CN(C)CCNC(=O)C(=O)Nc1ccc2c(c1)N(S(=O)(=O)c1cccs1)CCC2	uPA generation 4.47µM (no result: MBNL1-CUG inh)
O=C(Nc1ccc2c(c1)OCCO2)c1cccc2nc3ccccc3nc12	Six1-Eya2 inh inconclusive, CtBP-E1A blk -67.7
COc1ccc2oc(=O)c(/C(C)=N/Nc3nc(-c4cc(C)ccc4C)cs3)cc2c1	none
O=c1c2ccccc2nc2c3ccccc3c(NCc3cccnc3)nn12	none (no result: MBNL1-CUG inh)

Assay outcomes from PubChem BioAssay.
